Reference: PubChem BioAssay
Several values for one entry are separate records, joined by “and”; a condition that tells them apart may be missing. Equal entries are not always repeated. Inconclusive results are not listed. Activity calls are given as the source filed them.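 The calls were made as follows, unless noted: active = normalized viability below 100% at a tested concentration; inactive = the rest.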

Tests used:
[1] = viability loss in pontine glioma line – cell-based, SU-DIPG-XXV, MIPE5.0, CellTiter-Glo, qHTS, dose response (AID 1347065; cut-off not given, nearly all actives have AC50 up to about 26 µM;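 also: cells exposed to compound for 48 hours before ATP readout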); details: CellTiter-Glo ATP luminescence
[2] = JHH-DIPG-1 glioma cell viability, MIPE5.0 library, CellTiter-Glo luminescence, qHTS (AID 1347067; cut-off not given, nearly all actives have AC50 up to about 26 µM;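 also: cells exposed to compound for 48 hours before readout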); details: JHH-DIPG-1 glioma viability, CellTiter-Glo ATP luminescence
[3] = SU-DIPG-XXV glioma cell viability, MIPE5.0 library, qHTS (AID 1347068; cut-off not given, nearly all actives have IC50 up to about 30 µM)
[4] = inhibitors of Cryptococcus chitosan production, flow cytometry, Cibacron Brilliant Red staining (AID 1347148; call rule not given here;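 also: compound exposure lasted three days at 37 degrees C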); details: Cryptococcus neoformans chitosan, stronger effect = lower value; at 10 µM unless noted
[5] = phospholipid biosynthesis inhibitors in animal cells, primary screen, cell-based, LOPAC library, screen 4 (AID 1347384; call rule not given here); details: phospholipid biosynthesis inhibition screen, at 10 µM
[6] = survival rescue of mitochondrial mutant cells in low glucose, primary screen, MELAS cybrids, Rieske KO mouse fibroblasts, CellTiter-Glo (AID 1508586;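 active = mean z-score across replicates of 1.96 or higher in either the MELAS or the Rieske mutant cell line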;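 also: z relative to plate mean and SD of compound and empty wells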)
[7] = ovarian cancer cell viability with rucaparib, profiling panel, oncology-focused library, rucaparib conditional (AID 1508598); details: patient-derived ovarian cancer cells, CellTiter-Glo viability, 144 h, stronger effect = lower value
[8] = target: Mitogen-activated protein kinase 7 (Homo sapiens) (UniProt Q13164); assay: ERK5 transactivation activators in reporter cells, primary screen, cell-based, HTS (AID 1508626;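 active = luciferase signal above three times the same-plate solvent-only control wells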;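 also: luciferase driven by Gal4-ERK5 fusion binding five Gal4 sites before minimal TATA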); details: HeLa Gal4-ERK5 transactivation, 18 h, at 5 µM, stronger effect = higher value
[9] = viability rescue of complex I mutant cybrids, primary screen, cell-based, galactose medium, ATP luminescence (AID 1645843;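 active = z-score of at least 1.8 in each of two replicates, scored against plate mean and spread of sample wells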;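 also: positive z means more ATP and so rescue of galactose-driven cybrid death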); details: complex I mutant cybrid cells, 72 h, stronger effect = higher value
[10] = LFS_MB_P medulloblastoma growth inhibition, cell-based, chromothripsis tumors, cisplatin or BGB combos (AID 1671449; in the data active = inhibition above about 80%;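 also: cells exposed for 96 hours; 0% = vehicle DMSO and 100% = killing by high DMSO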); details: LFS_MB_P medulloblastoma cells
[11] = HDN33 neuroblastoma growth inhibition, cell-based, chromothripsis tumors, cisplatin or BGB combos (AID 1671450; in the data active = inhibition above about 80%;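 also: cells exposed to compound for four days; 0% = vehicle DMSO and 100% = cell killing by high DMSO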); details: HDN33 neuroblastoma cells, stronger effect = higher value
[12] = ICB984 medulloblastoma cell growth inhibition, synergistic combos for chromothripsis tumors, cisplatin or BGB combos (AID 1671451; call rule not given here;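 also: cells exposed for 96 hours before readout; 0% = vehicle DMSO and 100% = killing by high DMSO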); details: ICB984 medulloblastoma cells, drug combinations, stronger effect = higher value
[13] = LFS_MB_1R medulloblastoma cell growth inhibition, synergistic combos for chromothripsis tumors, cisplatin or BGB combos (AID 1671452; in the data active = inhibition above about 80%;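 also: cells exposed for 96 hours before readout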); details: LFS_MB_1R medulloblastoma cells, stronger effect = higher value
[14] = HTB85 osteosarcoma cell growth inhibition, synergistic combos for chromothripsis tumors, BGB or cisplatin IC20 combos (AID 1671453; in the data active = inhibition above about 80%;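 also: cells exposed for 96 hours before readout; 0% = vehicle DMSO and 100% = high DMSO killing control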); details: HTB85 osteosarcoma cells, drug combinations, stronger effect = higher value
[15] = CRL2098 osteosarcoma cell growth inhibition, synergistic combos for chromothripsis tumors, BGB or cisplatin IC20 combos (AID 1671454; in the data active = inhibition above about 80%;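 also: cells exposed for 96 h before readout; 0% = vehicle DMSO and 100% = killing by high DMSO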); details: CRL2098 osteosarcoma cells, drug combinations, stronger effect = higher value
[16] = HD-MB03 medulloblastoma cell growth inhibition, synergistic combos for chromothripsis tumors, BGB or cisplatin IC20 combos (AID 1671455; in the data active = inhibition above about 83%;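 also: 0% = vehicle DMSO and 100% = high DMSO as cytotoxic control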); details: HD-MB03 medulloblastoma cells, stronger effect = higher value
[17] = measured here: combination with BGB IC40, at 0.05 µM

Chain of Mitogen-activated protein kinase 7 (Homo sapiens) (Q13164 whole entry, looked up, the tested form may be a part): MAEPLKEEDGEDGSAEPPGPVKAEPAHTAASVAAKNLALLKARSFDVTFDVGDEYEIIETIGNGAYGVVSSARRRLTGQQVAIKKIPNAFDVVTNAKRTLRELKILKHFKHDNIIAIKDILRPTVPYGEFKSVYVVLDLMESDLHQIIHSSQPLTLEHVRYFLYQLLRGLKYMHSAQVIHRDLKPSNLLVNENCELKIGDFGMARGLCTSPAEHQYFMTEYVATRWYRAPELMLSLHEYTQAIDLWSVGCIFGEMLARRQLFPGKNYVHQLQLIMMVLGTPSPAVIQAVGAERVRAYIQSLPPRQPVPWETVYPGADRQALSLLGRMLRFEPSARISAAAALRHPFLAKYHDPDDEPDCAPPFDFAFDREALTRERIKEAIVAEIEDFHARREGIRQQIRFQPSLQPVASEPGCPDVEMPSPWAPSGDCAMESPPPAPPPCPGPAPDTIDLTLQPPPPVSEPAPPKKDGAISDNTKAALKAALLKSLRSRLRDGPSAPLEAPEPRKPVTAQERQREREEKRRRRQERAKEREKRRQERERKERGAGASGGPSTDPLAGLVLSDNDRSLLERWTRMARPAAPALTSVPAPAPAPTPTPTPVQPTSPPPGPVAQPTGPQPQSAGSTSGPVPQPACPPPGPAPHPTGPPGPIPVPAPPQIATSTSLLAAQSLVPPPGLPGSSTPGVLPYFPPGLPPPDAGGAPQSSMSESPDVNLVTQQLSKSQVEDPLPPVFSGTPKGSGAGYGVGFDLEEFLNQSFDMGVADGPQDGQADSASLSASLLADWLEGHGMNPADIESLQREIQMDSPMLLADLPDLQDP

SMILES: O=c1c(O)c(-c2ccc(O)c(O)c2)oc2cc(O)cc(O)c12
- outcome [1]: inactive
- outcome [2]: inactive
- outcome [3]: inactive
- fold fluorescence [4]: 2.95 [at 165.4 µM] (active)
- outcome [5]: inactive
- z-score ([6]; MELAS cybrid survival, CellTiter-Glo 48 h, stronger effect = higher value): -0.4 (inactive) and -0.42 (inactive)
- z-score ([6]; Rieske KO mouse fibroblast survival, CellTiter-Glo 72 h): -1.01 and 0.378
- viability ([7]; at 0.000305 µM, OCI-C5x cells, with rucaparib 10 µM, 100% = cells with rucaparib alone): 118% (inactive)
- viability ([7]; at 0.000305 µM, OCI-C5x cells, without rucaparib): 113% (inactive)
- viability ([7]; at 0.000305 µM, OCI-P5x cells, with rucaparib 20 µM, 100% = cells with rucaparib alone): 92% (active)
- viability ([7]; at 0.000305 µM, OCI-P5x cells, without rucaparib): 92.3% (active)
- viability ([7]; at 0.00122 µM, OCI-C5x cells, with rucaparib 10 µM, 100% = cells with rucaparib alone): 122% (inactive)
- viability ([7]; at 0.00122 µM, OCI-C5x cells, without rucaparib): 119% (inactive)
- viability ([7]; at 0.00122 µM, OCI-P5x cells, with rucaparib 20 µM, 100% = cells with rucaparib alone): 97.3% (active)
- viability ([7]; at 0.00122 µM, OCI-P5x cells, without rucaparib): 102% (inactive)
- viability ([7]; at 0.00488 µM, OCI-C5x cells, with rucaparib 10 µM, 100% = cells with rucaparib alone): 117% (inactive)
- viability ([7]; at 0.00488 µM, OCI-C5x cells, without rucaparib): 129% (inactive)
- viability ([7]; at 0.00488 µM, OCI-P5x cells, with rucaparib 20 µM, 100% = cells with rucaparib alone): 104% (inactive)
- viability ([7]; at 0.00488 µM, OCI-P5x cells, without rucaparib): 105% (inactive)
- viability ([7]; at 0.0195 µM, OCI-C5x cells, with rucaparib 10 µM, 100% = cells with rucaparib alone): 127% (inactive)
- viability ([7]; at 0.0195 µM, OCI-C5x cells, without rucaparib): 125% (inactive)
- viability ([7]; at 0.0195 µM, OCI-P5x cells, with rucaparib 20 µM, 100% = cells with rucaparib alone): 105% (inactive)
- viability ([7]; at 0.0195 µM, OCI-P5x cells, without rucaparib): 105% (inactive)
- viability ([7]; at 0.0781 µM, OCI-C5x cells, with rucaparib 10 µM, 100% = cells with rucaparib alone): 114% (inactive)
- viability ([7]; at 0.0781 µM, OCI-C5x cells, without rucaparib): 125% (inactive)
- viability ([7]; at 0.0781 µM, OCI-P5x cells, with rucaparib 20 µM, 100% = cells with rucaparib alone): 105% (inactive)
- viability ([7]; at 0.0781 µM, OCI-P5x cells, without rucaparib): 109% (inactive)
- viability ([7]; at 0.313 µM, OCI-C5x cells, with rucaparib 10 µM, 100% = cells with rucaparib alone): 111% (inactive)
- viability ([7]; at 0.313 µM, OCI-C5x cells, without rucaparib): 127% (inactive)
- viability ([7]; at 0.313 µM, OCI-P5x cells, with rucaparib 20 µM, 100% = cells with rucaparib alone): 101% (inactive)
- viability ([7]; at 0.313 µM, OCI-P5x cells, without rucaparib): 112% (inactive)
- viability ([7]; at 1.25 µM, OCI-C5x cells, with rucaparib 10 µM, 100% = cells with rucaparib alone): 111% (inactive)
- viability ([7]; at 1.25 µM, OCI-C5x cells, without rucaparib): 125% (inactive)
- viability ([7]; at 1.25 µM, OCI-P5x cells, with rucaparib 20 µM, 100% = cells with rucaparib alone): 103% (inactive)
- viability ([7]; at 1.25 µM, OCI-P5x cells, without rucaparib): 107% (inactive)
- viability ([7]; at 5 µM, OCI-C5x cells, with rucaparib 10 µM, 100% = cells with rucaparib alone): 109% (inactive)
- viability ([7]; at 5 µM, OCI-C5x cells, without rucaparib): 120% (inactive)
- viability ([7]; at 5 µM, OCI-P5x cells, with rucaparib 20 µM, 100% = cells with rucaparib alone): 90.4% (active)
- viability ([7]; at 5 µM, OCI-P5x cells, without rucaparib): 107% (inactive)
- luciferase signal [8]: 72 AU (inactive)
- z-score [9]: -0.695 (inactive) and -0.855 (inactive)
- inhibition ([10]; at 0.5 µM, stronger effect = higher value): -5.93% (inactive)
- inhibition ([10]; measured here: combination with BGB IC20, at 0.005 µM): 17%
- inhibition ([10]; measured here: combination with BGB IC40, at 0.005 µM): 13.5%
- inhibition [10, 17]: 25.1%
- inhibition ([10]; measured here: combination with cisplatin, at 0.5 µM, stronger effect = higher value): -24.2%
- inhibition ([10]; measured here: combination with cisplatin, at 5 µM, stronger effect = higher value): 20.2%
- inhibition ([11]; BGB combo, at 5 µM): -9.66%
- inhibition ([11]; at 0.5 µM): -7.52% (inactive)
- inhibition ([11]; cisplatin combo, at 5 µM): 10.5%
- inhibition ([11]; measured here: with BGB IC20 combination, at 0.5 µM): -21.2%
- inhibition ([11]; measured here: with cisplatin IC20 combination, at 0.5 µM): 12.4%
- inhibition ([11]; single agent, at 5 µM): -15.2%
- inhibition ([12]; BGB IC20 combo, at 0.005 µM): 14%
- inhibition ([12]; BGB IC40 combo, at 0.005 µM): -3.66%
- inhibition ([12]; BGB IC40 combo, at 0.05 µM): -21.1%
- inhibition ([12]; at 0.5 µM): 2.09% (inactive)
- inhibition ([12]; cisplatin combo, at 0.05 µM): -21.1%
- inhibition ([12]; cisplatin combo, at 0.5 µM): -0.46%
- inhibition ([12]; cisplatin combo, at 5 µM): -2.17%
- inhibition ([12]; measured here: 5 uM single agent, at 5 µM): 2.61%
- inhibition ([13]; at 0.5 µM): -24.6% (inactive)
- inhibition [13, 17]: 7.65%
- inhibition ([13]; measured here: combination with cisplatin, at 0.5 µM): -39%
- inhibition ([13]; measured here: combination with cisplatin, at 5 µM): -2.19%
- inhibition ([14]; at 0.5 µM): -16.3% (inactive)
- inhibition ([14]; measured here: with BGB IC20, at 0.5 µM): -21.8%
- inhibition ([14]; measured here: with BGB IC20, at 5 µM): -1.29%
- inhibition ([14]; measured here: with cisplatin IC20, at 0.5 µM): -33.8%
- inhibition ([14]; measured here: with cisplatin IC20, at 5 µM): -25%
- inhibition ([14]; single agent, at 5 µM): -18.2%
- inhibition ([15]; at 0.5 µM): -28.1% (inactive)
- inhibition ([15]; measured here: combination with BGB at IC20, at 0.5 µM): -37.5%
- inhibition ([15]; measured here: combination with cisplatin at IC20, at 0.5 µM): -36.5%
- inhibition ([16]; at 0.5 µM): -8.42% (inactive)
- inhibition ([16]; measured here: combo with BGB at IC20, at 0.5 µM): -5.54%
- inhibition ([16]; measured here: combo with cisplatin at IC20, at 0.5 µM): -14%
